This passage reports outcome and AC50 results from PubChem BioAssay (EPA / NIEHS).

The structures appear in SMILES notation. Several values for one entry are separate records, joined by “and”; a condition that tells them apart may be missing. Equal values may be shown once. A structure can be active in one record and inactive in another. Activity calls are given as the source filed them. Rule for the calls: active = hit-call score of the fitted dose curve at least 0.9, where 1 is the maximum; inactive = score below 0.9.

The nature of the assay: ATG_AP_1_CIS: Attagene CIS-FACTORIAL HepG2 Assay for human Activator Protein 1 (AP-1) (AID 2282931). Particulars: HepG2 Attagene cis-factorial AP-1 reporter mRNA; actives raise or lower the signal. The protocol: ATG_CIS is a cell-based, multiplexed-readout assay that uses HepG2, a human liver cell line, with measurements taken at 24 hours after chemical dosing in a 24-well plate.ATG_AP_1_CIS is one of 52 assay component(s) measured or calculated from the ATG_CIS assay. It is designed to make measurements of mRNA induction, a form of inducible reporter, as detected with fluorescence intensity signals by Reverse transcription polymerase chain reaction (RT-PCR) and Capillary electrophoresis technology.Data from the assay component ATG_AP_1_CIS was analyzed into 1 assay endpoint. This assay endpoint, ATG_AP_1_CIS, was analyzed with bidirectional fitting relative to DMSO as the negative control and baseline of activity. Using a type of inducible reporter, measures of mRNA for gain or loss-of-signal activity can be used to understand the reporter gene at the transcription factor-level as they relate to the gene FOS and JUN. Furthermore, this assay endpoint can be referred to as a primary readout, because this assay has produced multiple assay endpoints where this one serves a reporter gene function. To generalize the intended target to other relatable targets, this assay endpoint is annotated to the dna binding intended target family, where the subfamily is basic leucine zipper.
Human liver HepG2 cells are transiently transfected with multiple reporter transcription units (MRTUs) in 6-well plates using FuGene 6 reagent (Roche; 3 ml FuGene/1 mg DNA). The MRTU constructs are regulated by a cis-regulating element (promoter). […] A major difference between the CIS and TRANS system is that in CIS activities of endogenous TFs are measured, whereas the TRANS assay evaluates changes in activities of exogenous, chimeric NR-Gal4 proteins. […] At the end of 24 hour incubation, total RNA was isolated using TriZol reagent (Invitrogen). The isolated RNA is then reverse-transcribed using oligo(dT) primer and Mo-MLV reverse transcriptase (Invitrogen) with DNAse I (Ambion) treatment for 30 min. The one-tenth of the produced cDNA was amplified by PCR using Taq DNA polymerase (Invitrogen) and two reporter sequence-specific primers. The PCR products were fluorescently labeled by primer extension with 6-arboxyfluorescein (6-FAM) 5'-labeled reporter sequence-specific primer (2 min at 95 C, 20 s at 68 C and 10 min at 72 C) and these products were digested with 5U of HpaI (New England Biolabs) for 2h at 37 C. The fragments were purified using Qiaquick PCR columns (Qiagen), analyzed on an ABI 3130xL genetic analyzer (Applied Biosystems) with peak positions identified by using a set of X-rhodamine (ROX)-labeled MapMarker1000 molecular weight standards (BioVentures). The raw capillary electrophoresis data was processed using Attagraph software (Attagene).
On to `O=[N+]([O-])c1c(Cl)c(Cl)cc(Cl)c1Cl`, for which the compound was classed as inactive.
For the compound `COc1cc(OC)nc(NC(=O)NS(=O)(=O)c2ncccc2C(=O)N(C)C)n1`, the compound was called inactive.
Take `C[C@@H]1C[C@@H]([C@H](O)CC2CC(=O)NC(=O)C2)C(=O)[C@@H](C)C1`: the compound was called inactive; the AC50 was 24.1 µM (active) and 11.9 µM (active).
On to `CCCCCCCCc1ccc(O)cc1`, for which the compound was called inactive and the concentration at half-maximal activity (AC50) was 18.7 µM (active).
As for `Cc1cc(Cl)ccc1O[C@H](C)C(=O)O`, the compound was called inactive.
In the case of `O=[N+]([O-])c1ccc(O)c([N+](=O)[O-])c1`, the result was inactive.
On to `COc1cc2c(cc1OC)[C@@]13CCN4CC5=CCO[C@H]6CC(=O)N2[C@H]1[C@H]6[C@H]5C[C@H]43`, for which the call was inactive.
For `COC(=O)Cc1ccccc1`, the outcome was inactive.
Turning to `c1ccc(N=NNc2ccccc2)cc1`, the AC50 is 80 µM (active).
Turning to `Clc1ccc(C2(Cn3cncn3)CC(Br)CO2)c(Cl)c1` (stereo not given), the AC50 was 35.5 µM (active).
Regarding `ClCc1ccccn1`, the result was inactive.
Same read-out and setting: in the case of `c1cc[c]([Hg][c]2ccccc2)cc1` it was “inactive”; in that of `O=Cc1cccc(Oc2ccccc2)c1`, “inactive”.
In the case of `COc1ccc(C=O)cc1OC`, the call was inactive.
`O=C1CCCN1`: the call was inactive.
For the compound `Oc1cccc2cccnc12`, the compound was called inactive and the AC50 was 24.8 µM (active).
On to `CCC(=O)C(CC(C)N(C)C)(c1ccccc1)c1ccccc1` (stereo not given), for which the outcome was inactive.
With `CN(CCCC(=O)c1cccnc1)N=O`, the outcome was inactive.
Take `CC(=O)C(Cl)C(=O)N(C)C` (stereo not given): the compound was classed as inactive.
Consider `CC(=O)c1cc(C(C)(C)C)cc2c1CCC2(C)C`, for which the AC50 is 70.4 µM (active).
Regarding `CCC[CH2][Sn]([CH2]CCC)([CH2]CCC)[O]C(=O)c1ccccc1`, the compound was classed as inactive.
As for `CC(C)c1ccc(CO)cc1`, the outcome was inactive.
With `CCc1ccccc1N`, the compound was called inactive.
For the compound `Cl/C=C/Cl`, the result was inactive.
The same measure, in the same setting: under `ClC(Cl)=C(Cl)C(Cl)=C(Cl)Cl` stands “inactive”.
On to `CC(C)(C)CC(C)(C)c1ccc(O)cc1`, for which the result was inactive and the AC50 is 19.4 µM (active).
`Cc1ccccc1C(=O)Nc1cccc(OC(C)C)c1`: the outcome was inactive.
Consider `Nc1ccc(-c2ccc(N)c(Cl)c2)cc1Cl`, for which the compound was called inactive.
On the same count and under the same terms, in the case of `COP(=S)(OC)Oc1ccc(S(=O)(=O)N(C)C)cc1` it was “inactive”; in that of `O=C(O)C(F)(F)C(F)(F)C(F)(F)C(F)(F)C(F)(F)C(F)(F)F`, “inactive”.
For `N#CCc1ccc(Cl)cc1`, the result was inactive.
For the compound `Nc1ccc(N=Nc2ccc(-c3ccc(N=Nc4c(S(=O)(=O)O)cc5cc(S(=O)(=O)O)c(N=Nc6ccccc6)c(O)c5c4N)cc3)cc2)c(N)c1`, the outcome was inactive.
For the compound `O=C(Cl)c1ccc(Cl)cc1`, the compound was called inactive.
Take `C1CCC(NC2CCCCC2)CC1`: the result was inactive.
On to `CC(Br)C(=O)O` (stereo not given), for which the call was inactive.
For the compound `N#CN=C(N)N`, the compound was called inactive.

As usually defined, the AC50 is the concentration giving half of the maximal activity seen.
